We go through 40 molecules from PubChem BioAssay AID489039 (National Center for Advancing Translational Sciences (NCATS), 2010).

Several values for one entry are separate records, joined by “and”; a condition that tells them apart may be missing. Identical values can stand only once. Records with an inconclusive call do not appear. Activity calls are given as the source filed them. Calls follow the shape of the dose curve; as a rule, active = well fitted inhibition curve with a large enough effect; inconclusive = small, poorly fitted or top-dose-only effect, or effect the other way; inactive = no such curve, though single readings can be large or run the other way.

The target of the experiment is Nuclear receptor ROR-alpha (Homo sapiens) (UniProt P35398). Nature of the experiment: ROR alpha selectivity assay for inhibitors of ROR gamma transcriptional activity. The conditions noted are these: Drosophila S2 Gal4-RORalpha UAS-luciferase, 20 h; series mostly up to 92.2 µM; activity change, negative = inhibition: at the top concentration. From the text: NIH Molecular Libraries Probe Production Network [MLPCN] NIH Chemical Genomics Center [NCGC] MLPCN Grant: R03 DA026211-01 Assay Provider: Dan Littman, New York University Assay Overview: The retinoic acid-related orphan receptor (ROR) gamma is a transcription factor that has a central role in the differentiation of Th17 cells, a subset of T helper cells that secrete the inflammatory cytokines IL-17A, IL-17F, and IL-22. Th17 cells have been implicated in graft versus host disease, autoimmune disease and asthma. RORgamma is induced in naive T helper cells in the presence of TGF-beta combined with IL-6, IL-21, or IL-23, and thereafter directs the expression of the Th17 lineage cytokines. To identify nonselective inhibitors, a Drosophila Schneider cell line was stably transfected with two vectors: a gene expressing a fusion of the Gal4 DNA binding domain and the transactivation domain of the ROR alpha, under the control of the metallothionine promoter and a Photinus luciferase reporter regulated by the Gal4 binding site enhancer, UAS. […] Small molecule inhibitors that inhibit RORgamma and RORalpha, or components common to both, will be active in both assays and thus scored as nonselective.
Assay Protocol Summary: For screening, 600 cells in 4 uL/well were dispensed into white solid 1536-well plates (Grenier) using a solenoid-based dispenser. Following transfer of 23 nL compound or DMSO vehicle by a pin tool, the plates were incubated 1 hr at ambient temperature, and 1 uL/well copper sulfate (700 uM final concentration) was added. The plates were centrifuged 15 s at 1000 RPM and incubated 20 hr at ambient temperature. After addition of 1.5 uL Photinus luciferase detection reagent, the plates were incubated 10 min at ambient temperature and then read by an ViewLux (Perkin Elmer) to detect luminescence.
`COCC1CCCN(C(=O)CC(c2ccc3c(c2)OCO3)c2c(O)cc(OC)cc2OC)C1` (stereo not given): the “activity change, negative = inhibition” value was -3.63% (inactive).

Take `COCOc1cc(OC)cc(OC)c1C(CC(=O)N1CC(C)CC(C)C1)c1ccc2c(c1)OCO2` (stereo not given): the “activity change, negative = inhibition” value was -81.7% (inactive).

Turning to `CCOc1ncccc1C(=O)OCC(=O)Nc1ccc(-c2nc3ccc(C)cc3s2)cc1`, the Potency was 7.24 µM (active).

As for `COc1cc(O)c(C(CC(=O)N2CCCC(COc3ccc(F)cc3)C2)c2ccc3c(c2)OCO3)c(OC)c1` (stereo not given), the “activity change, negative = inhibition” value was 16.6% (inactive).

As for `COC(=O)Cn1c(CN2CCc3ccccc3C2)nc2c1c(=O)n(C)c(=O)n2C`, the Potency is 18.2 µM (active).

As to `COc1cc(O)c(C(CC(=O)N2CCCC(C#N)C2)c2ccc3c(c2)OCO3)c(OC)c1` (stereo not given), the “activity change, negative = inhibition” value is 18.3% (inactive).

On to `CC(C)(C)c1ccc([S+](=O)([O-])Nc2ccccc2C(O)(C(F)(F)F)C(F)(F)F)cc1`, for which the Potency is 18.2 µM (active).

As for `Cc1cc(C)c2sc(NC(=O)c3ccc(N4C(=O)CCC4=O)cc3)nc2c1`, the Potency was 0.407 µM (active).

For the molecule `CC1CCCN(C(=O)CC(c2ccccc2)c2ccc(O)cc2)C1` (stereo not given), the “activity change, negative = inhibition” value is -19.1% (inactive).

On to `COc1cc(OC)c(C(CC(=O)N2CCCC(C)C2)c2ccc3c(c2)OCO3)c(OCc2ccccc2)c1` (stereo not given), for which the Potency was 20.4 µM (active).

Consider `CC(C)(C)c1ccc(S(=O)(=O)Nc2ccc(C(O)(C(F)(F)F)C(F)(F)F)cc2)cc1`, for which the Potency is 18.2 µM (active).

For the molecule `Cc1ccc(OCCCC(=O)Nc2nc3ccccc3[nH]2)cc1`, the Potency is 8.12 µM (active).

With `COc1cc(C)nc(-n2nc(C)cc2OC)n1`, the Potency is 8.12 µM (active).

As to `COc1cc(O)c(C(CC(=O)N2CC(C)NC(C)C2)c2ccc3c(c2)OCO3)c(OC)c1` (stereo not given), the “activity change, negative = inhibition” value is -10.8% (inactive).

Regarding `COc1cc(O)c(C(CC(=O)N2CCC[C@@H](C)C2)c2ccc3c(c2)OCO3)c(OC)c1` (stereo not given in full), the “activity change, negative = inhibition” value is 4.65% (inactive).

Regarding `COc1ccccc1C(CC(=O)N1C[C@H](C)C[C@H](C)C1)c1ccccc1` (stereo not given in full), the Potency was 51.2 µM (active).

Consider `COc1cc(O)c(C(CC(=O)NCC2CCCCC2)c2ccc3c(c2)OCO3)c(OC)c1` (stereo not given), for which the “activity change, negative = inhibition” value is -20.1% (inactive).

For `CCOc1cccc(-c2cc(-c3n[nH]c(=S)n3CC)c3ccccc3n2)c1`, the Potency is 7.24 µM (active) and 18.2 µM (active).

On to `COc1cc(O)c(C(CC(=O)NC2CCC(C)CC2)c2ccc3c(c2)OCO3)c(OC)c1` (stereo not given), for which the “activity change, negative = inhibition” value was -1.92% (inactive).

For `COc1cc(O)c(C(CC(=O)N2CCCC(C)C2)c2ccc3ccccc3c2)c(OC)c1` (stereo not given), the “activity change, negative = inhibition” value was -28% (inactive).

Consider `COc1ccc(CNC(=O)[C@H](Cc2ccccc2)NC(=O)C2CCN(C(=O)[C@@H]3CCCN3C(=O)OC(C)(C)C)CC2)cc1`, for which the “activity change, negative = inhibition” value is -11.6% (inactive).

Regarding `CC(C)(C)c1ccc(-c2noc(CCC(=O)Nc3cccnc3)n2)cc1`, the Potency is 0.0457 µM (active).

On to `COc1cc(O)c(C(CC(=O)Nc2cccc3ccccc23)c2ccc3c(c2)OCO3)c(OC)c1` (stereo not given), for which the “activity change, negative = inhibition” value is -14.7% (inactive).

In the case of `Cc1ccc(C)c(/C=N/n2cc(-c3ccccc3)[nH]c2=S)c1`, the Potency was 0.911 µM (active).

As for `CC1CCCN(C(=O)CC(c2ccc3c(c2)OCO3)c2ccc(O)cc2O)C1` (stereo not given), the “activity change, negative = inhibition” value is 13.4% (inactive).

Take `O=S(=O)(c1ccc(NC(=S)N/N=C/c2ccc(Oc3ccccc3)cc2)cc1)N1CCOCC1`: the Potency was 2.57 µM (active).

On to `O=C(CCCOc1ccccc1)Nc1nc2ccccc2[nH]1`, for which the Potency is 14.4 µM (active).

As for `CC1=C(\C=C/C(C)=C/C=C\C(C)=C\C(=O)O)C(C)(C)CCC1`, the activity change, negative = inhibition was 18.6% [at 20 µM] (inactive).

Turning to `COc1cc(O)c(C(CC(=O)N2CCCC(C)(C)C2)c2ccc3c(c2)OCO3)c(OC)c1` (stereo not given), the “activity change, negative = inhibition” value was -12.2% (inactive).

For `CCn1cc(C(=O)O)c(=O)c2cnc(N3CCN(C(=S)NC(=O)c4ccccc4)CC3)nc21`, the Potency was 22.9 µM (active).

For `COc1cc(O)c(C(CC(=O)N2CCCC(C)C2)c2ccccc2)c(OC)c1` (stereo not given), the “activity change, negative = inhibition” value is 17.8% (inactive).

For the molecule `COc1cc(OC)c(C(c2ccccc2)C(C)(C)C(=O)N2CC(C)CC(C)C2)c(OC)c1` (stereo not given), the Potency is 16.2 µM (active).

On to `Cc1nn(-c2cc(C)c3ccccc3n2)c2c1C1C(C2)C1(C)C` (stereo not given), for which the Potency was 8.12 µM (active).

In the case of `COc1cc(O)c(C(CC(=O)N2CCCC(C)C2)c2ccc(C(C)C)cc2)c(OC)c1` (stereo not given), the Potency was 36.3 µM (active).

As for `COc1ccc(C(CC(=O)N2CCCC(C)C2)c2ccccc2)cc1` (stereo not given), the “activity change, negative = inhibition” value is -15.6% (inactive).

`COC(=O)c1ccc(OCC(=O)c2ccc(O)cc2O)cc1`: the Potency is 0.0575 µM (active).

As to `COc1ccc(C(CC(=O)N2CCCC(C)C2)c2c(O)cc(OC)cc2OC)cc1` (stereo not given), the “activity change, negative = inhibition” value was 3.66% (inactive).

On to `COc1cc(O)c(C(CC(=O)N2CCC(C)CC2)c2ccc3c(c2)OCO3)c(OC)c1` (stereo not given), for which the “activity change, negative = inhibition” value was 39.5% (inactive).

Regarding `COc1cc(O)c(C(CC(=O)N2CCCCC2C)c2ccc3c(c2)OCO3)c(OC)c1` (stereo not given), the “activity change, negative = inhibition” value was 4.78% (inactive).

Consider `CC1CCCN(C(=O)CC(c2ccccc2)c2ccccc2O)C1` (stereo not given), for which the “activity change, negative = inhibition” value was 20.8% (inactive).
